# According to PubChem BioAssay AID1347070 (National Center for Advancing Translational Sciences (NCATS), 2019):
# Screen size: about 94,000 compounds; about 20 (0.02%) were called active. Not shown: some 1% with an inconclusive outcome. These entries were drawn from the full list. A number with no mark means an inactive call. Calls follow the shape of the dose curve; as a rule, active = well fitted activation curve with a large enough effect; inconclusive = small, poorly fitted or top-dose-only effect; inactive = flat fitted curve, though single readings scatter.
# Assay: qHTS of alpha-syn Inhibitors: NCGC Sytravon Library Screen; also: 0% is about no effect
# Details: S. cerevisiae alpha-synuclein toxicity rescue, BacTiter-Glo growth, 24 h; series mostly up to 46.1 µM; growth rescue (activation): at the top concentration
# Text: The goal of this project is to identify new chemical probes capable of reversing the toxicity associated with the Parkinson disease-related protein, alpha-synuclein. Compounds will be selected on their ability to restore growth in yeast cells expressing toxic levels of alpha-synuclein. These compounds will provide a complementary approach to deciphering the tangled mechanisms of toxicity and protection that we have uncovered through genome-wide genetic screens and are beginning to uncover in a large-scale proteomics analysis with mass spectroscopy. To this end, a miniaturized assay was developed to be screened against the Molecular Libraries Small Molecule Repository (MLSMR) to discover alpha-synuclein inhibitors. […] The phenotype of interest will be that of an Activator and this screen is run against the NCGC Sytravon Library collection. NIH Chemical Genomics Center [NCGC] NIH Molecular Libraries Probe Centers Network [MLPCN] MLPCN Grant: NS060957 Assay Submitter (PI): Susan Lindquist, Whitehead Institute/MIT
# Dispense 2.5 microL yeast galactose medium per 1536-well plate, pin compound, dispense 2.5 microL alpha-synuclein expressing yeast in galactose medium at OD600=0.02 (pregrown in raffinose medium to mid-log phase) per well, incubate for 24 hr at 30 deg C, and cell growth will be measured using 5 microL of Bactiter/Glo reagent to entire plate and read using Luminescence Protocol in ViewLux.
row,Structure (SMILES),growth rescue (activation) [%]
1,CC(=O)Nc1ccc(C=CC(=O)c2ccc([N+](=O)[O-])cc2)cc1,5.68
2,CC1CCCC(NC(=O)COC(=O)c2ccccc2C(=O)N(C)C2CCCCC2)C1C (centres undefined),-3.25
3,Cc1cc(=O)oc2c3c(cc(OCC(=O)NCCC(=O)N[C@@H](C)C(=O)O)c12)OC(C)(C)CC3,3.65
4,COc1ccc(CN2C[C@H]3CON(C)[C@H]3C[C@H]2c2ccc(-c3cccc(F)c3)cc2)cc1,0.355
5,O=C(COC(=O)CCc1ccc(S(=O)(=O)N2CCOCC2)cc1)Nc1cccc(Cl)c1,-1.34
6,CC(=O)NC1C(Oc2ccc(C=O)cc2)OC(COC(C)=O)C(OC(C)=O)C1OC(C)=O (centres undefined),3.09
7,CCc1ccccc1OCC(=O)Nc1nnc(C2CC2)s1,-0.762
8,C=C(C)CNC(=O)c1ccc(OC2CCN(C(=O)COC)CC2)cc1,4.36
9,COc1ccc(CCNC(=O)C(=O)NCC2CCCN2S(=O)(=O)c2cccs2)cc1OC (centres undefined),8.88
10,CC1(C)OC(=O)C2=C(CC(c3ccccc3)OC2CCc2ccccc2)O1 (centres undefined),-5.04
11,CCOC(=O)C=Cc1ccc(C(=O)OCC)[nH]1,7.29
12,CCOn1c(=O)c(=O)n(O)c2ccccc21,-0.897
13,COc1ccc(NS(=O)(=O)c2ccc(F)cc2F)cn1,4.98
14,CC(C)CN(C(=O)COC(=O)c1ccc(Cl)c(N)c1)c1c(N)n(Cc2ccccc2)c(=O)[nH]c1=O,-2.42
15,CC(=O)c1sc(N)nc1C,-4.44
16,O=C1COc2ccc(S(=O)(=O)NCCc3ccc(Cl)cc3)cc2N1,0.307
17,CCCCn1c(N)c(N(CC(C)C)C(=O)C2CSC3(C)CCC(=O)N23)c(=O)[nH]c1=O (centres undefined),5.73
18,O=C(CN1C(=O)NC2(CCc3ccccc32)C1=O)NC1CCCCC1 (centres undefined),-10.1
19,Cc1cc(C)c(NC(=O)CN2C(=O)NC(Cc3ccccc3)C2=O)c(C)c1 (centres undefined),-1.11
20,O=C(O)c1ccccc1Cc1ccc(F)c2ccccc12,-44.2
21,CC(C)CCN1CCN(Cc2ccc(C(F)(F)F)cc2)CC1CCO (centres undefined),3.51
22,Cc1ccc(C)c(OCCC(=O)OCC(=O)c2ccc3c(c2)NC(=O)CO3)c1,1.8
23,CC(=O)Nc1ccc(NC(=O)CSc2ncnc3c2cnn3Cc2ccccc2)cc1,5.2
24,CCCc1cc(=O)[nH]c(SCc2cc(=O)oc3c(C)c(C)ccc23)n1,2.67
25,Cc1c(NC(=O)C(C)OC(=O)c2c3c(nc4ccccc24)CCC(C)C3)c(=O)n(-c2ccccc2)n1C (centres undefined),-4.21

row,Structure (SMILES),growth rescue (activation) [%]
1,Cc1cc(C(=O)CCC(=O)NNC(=O)c2ccccc2O)c(C)s1,-2.99
2,Cc1ccc(OCCC(=O)OCC(=O)N2c3ccccc3NC(=O)C2(C)C)cc1,2.18
3,O=C(CN1CCOCC1)Nc1cccc([N+](=O)[O-])c1,-0.986
4,c1ccc(-c2nnc(N3CCOCC3)c3ccccc23)cc1,3.62
5,CCOCc1nnc(NC(=O)CCS(=O)(=O)Cc2ccccc2)s1,2.27
6,CCCC(C(=O)NC1CCCC1)N(C(=O)Cn1nnc(-c2ccc(C)o2)n1)c1cccc(O)c1 (centres undefined),-2.04
7,CCN(C(=O)CSc1nnnn1-c1ccccc1OC)C1CCS(=O)(=O)C1 (centres undefined),16.7
8,O=c1[nH]c2ccc(S(=O)(=O)N3CCCC3)cc2[nH]1,0.361
9,Cc1nnc(SCCCCSc2nnc(C)c(=O)[nH]2)[nH]c1=O,1.74
10,COc1ccc(N2CCN(C(=S)Nc3ccc(S(N)(=O)=O)cc3)CC2)cc1,-4.62
11,COc1ccc(/C=N/S(=O)(=O)c2ccccc2)cc1OC,-2.84
12,Cc1ccc([C@H]2N[C@]3(CCCN(CC4CCCCC4)C3=O)[C@H]3C(=O)N(Cc4ccccc4)C(=O)[C@@H]23)cc1,4.32
13,CCCCn1c(N)c(N(CCOC)C(=O)c2sc3ccccc3c2Cl)c(=O)[nH]c1=O,11.1
14,CC(=O)NCc1ccc(S(=O)(=O)NC2CCN(Cc3ccccc3)CC2)cc1,-8.63
15,CCN(CC(=O)Nc1c(F)cccc1F)C(=O)c1ccc(Sc2nncn2C)c([N+](=O)[O-])c1,0.905
16,O=c1[nH]nc(SCCS(=O)(=O)c2ccc(F)cc2)n1-c1ccccc1C(F)(F)F,3.73
17,Cc1sc2nc(CSCC(=O)NC3CCCCC3)[nH]c(=O)c2c1C,2.44
18,CC1(C)C[C@H]2C3=CCC4[C@@]5(C)CC[C@H](O)[C@](C)(CO)C5CC[C@@]4(C)[C@]3(C)C[C@@H](O)[C@@]2(CO)[C@@H](O)[C@@H]1O (some centres undefined),1.74
19,Cc1c(C(=O)NC(C)C2CC3CCC2C3)cccc1[N+](=O)[O-] (centres undefined),11.3
20,O=C(CCNC(=O)c1ccc([N+](=O)[O-])cc1)NC1CCCCC1,1.09
21,Cn1c(CSCC(=O)Nc2ccccc2)nnc1SCc1ccccc1,-12.3
22,Cc1cccc(N(CC(=O)N2CCCC2)S(C)(=O)=O)c1C,-7.71
23,CN(C)C(CNC(=O)c1cc(Br)c(Br)s1)c1ccco1 (centres undefined),3.91
24,Cc1ccc(CN2CCC(N3CCC(C(=O)NCC4CCCO4)CC3)CC2)o1 (centres undefined),-3.72
25,O=C(NCCS(=O)(=O)NCc1ccc(Cl)cc1)c1ccccc1,-1.84

row,Structure (SMILES),growth rescue (activation) [%]
1,CC1=C(C(=O)N2CCOCC2)CC(CC(=O)NCc2ccco2)C(=O)N1Cc1ccc(F)cc1 (centres undefined),-7.62
2,Cc1ccc(C)n1NC(=O)c1ccc([N+](=O)[O-])cc1,-1.43
3,COc1ccc(-c2cc(=O)oc3cc(OC(C)C(=O)NCC4CCC(C(=O)O)CC4)ccc23)cc1 (centres undefined),-0.947
4,CCOc1ccc(C(=O)CCC(=O)NC2=NCCS2)cc1,-17.3
5,O=C1N/C(=C/c2cccs2)C(=O)N1Cc1ccc(F)cc1,-2.61
6,C/C(COc1ccccc1)=N\NC(=O)c1nnn(-c2nonc2N)c1-c1ccc(C)cc1,-12.9
7,CCCCn1c(N)c(N(CC(C)C)C(=O)c2cccc(S(=O)(=O)N3CCN(C(C)=O)CC3)c2)c(=O)[nH]c1=O,-0.923
8,O=C(c1ccc(C(F)(F)F)cc1)C1CCCN(C(=O)c2csnn2)C1 (centres undefined),0.0205
9,COc1ccc(/C=C/CN2CCN(Cc3ccc(C)cc3)C(CCO)C2)cc1 (centres undefined),-4.89
10,CCOc1ccc(S(=O)(=O)N2CCCC(C(=O)N3CCC(C(N)=O)CC3)C2)cc1Cl (centres undefined),-12.6
11,NS(=O)(=O)c1ccc(NC(=S)NNC(=O)c2cccs2)cc1,0.938
12,O=C(COc1ccccc1O)NC1CCCC1,5.21
13,CC1=C(C(=O)N2CCOCC2)CC(CC(=O)NCCN2CCOCC2)C(=O)N1CCC1=CCCCC1 (centres undefined),2.47
14,COc1ccccc1C(=O)NC(=O)COC(=O)c1ccco1,4.89
15,O=C(Nc1ccccc1)C1CC(=O)n2c(nc3ccccc32)N1 (centres undefined),-12.2
16,Cc1ccc(C=O)c([B-](F)(F)F)c1,-10.2
17,O=C(CNc1ccccc1N1CCCC1=O)Nc1cc(Cl)ccc1-n1cncn1,1.15
18,O=C(/C=C/Nc1ccc(S(=O)(=O)Nc2cnc3ccccc3n2)cc1)c1cccnc1,-7.11
19,CCOC(=O)c1cc(-c2sc(NC(=O)c3ccccc3)nc2C)n(CCO)n1,0.447
20,COc1ccc2oc(C(=O)N(CC(C)C)C3CCS(=O)(=O)C3)c(C)c2c1 (centres undefined),-1.27
21,CN(CCN1CCOCC1)Cc1nc(-c2ccc3c(c2)OCO3)no1,0.432
22,COCOCCn1cc(CN2CCS(=O)(=O)N(Cc3ccc(-c4ccccc4)cc3)C(CC(C)C)C2=O)nn1 (centres undefined),-6.88
23,CCc1nnc(NC(=O)c2ccco2)s1,-11.6
24,Cn1ccc(=NC=C(C#N)C#N)c2ccccc21,2.17
25,COc1cc(NS(=O)(=O)c2ccc(NC(=S)NC(=O)c3ccccc3)cc2)nc(OC)n1,13.9

row,Structure (SMILES),growth rescue (activation) [%]
1,O=C(OCc1nnc(-c2ccccc2)o1)c1cc(=O)[nH]c2ccccc12,4.04
2,O=C1[C@H]2[C@@H](c3ccc(C(F)(F)F)cc3)N[C@]3(CCCN(Cc4ccc(Cl)cc4)C3=O)[C@H]2C(=O)N1Cc1ccccc1,20.9
3,Cn1cnnc1SCC(=O)NNC(=O)COc1ccc(Br)cc1,5.71
4,Cc1ccc(N(C(=O)Cc2cccs2)C(C(=O)NCC2CCCO2)c2ccncc2)cc1 (centres undefined),4.36
5,COc1ccccc1NC(=O)CCSc1nnc(-c2ccc(O)cc2)o1,4.49
6,O=C(OCc1cn([C@H]2C[C@H](c3ccccc3)N(C(=O)c3cccs3)C[C@@H]2O)nn1)c1ccccc1,4.38
7,COc1ccc(NC(=O)CN(C)C(=O)c2cc(C)oc2C)cc1,-11.2
8,Cc1noc(C)c1COc1ccccc1C(=O)N(C)CC(=O)Nc1cccc(F)c1,-6.68
9,COc1ccc(N(C(=O)c2snc(C(N)=O)c2N)C(C(=O)NC2CCCC2)c2ccc(C)o2)c(OC)c1 (centres undefined),-6.84
10,NS(=O)(=O)c1ccc(NC(=S)NC(=O)c2cccnc2)cc1,4.97
11,C=C(C)COc1ccc(-c2nc(N)ncc2-c2ccccc2OC)c(O)c1,1.32
12,Cc1cccc(OCC(=O)NCCCNC(=O)c2ccccn2)c1,-2.97
13,O=C(NC1CCCC1)C1CC(=O)N(c2ccc(F)cc2)C1 (centres undefined),5.38
14,CO/N=C/c1cn(-c2ccc(Cl)cc2)nn1,-2.78
15,CC(OC(=O)c1ccc(NC(=O)CC#N)cc1)C(=O)Nc1ccc(S(=O)(=O)N2CCCC2)cc1 (centres undefined),-3.04
16,Cc1cccc(C)c1NC(=O)CS(=O)CC(=O)N1CCN(c2ccccc2)CC1 (centres undefined),0.0275
17,CCOc1ccc(NS(=O)(=O)c2ccc(C(=O)NCC(c3ccccc3OC)N3CCCC3)cc2)cc1 (centres undefined),-0.106
18,O=[N+]([O-])c1ccc(C(S(=O)(=O)Cc2ccccc2)S(=O)(=O)Cc2ccccc2)cc1,6.13
19,O=C(NCc1ccc(Cl)cc1)C(=O)NCC1CCCN1S(=O)(=O)c1cccs1 (centres undefined),3.28
20,O=C(CNC(=O)N1CC(=O)Nc2ccccc21)Nc1ccc(Br)cc1F,-8.77
21,O=C(c1ccc(N2CCCC2=O)cc1)N1CCN(c2ccc(C(F)(F)F)cc2[N+](=O)[O-])CC1,-12.1
22,Cc1ccc(CN2CC(C(=O)N3CCN(S(=O)(=O)c4ccccc4)CC3)CC2=O)cc1 (centres undefined),-46.5
23,CCN(C(=O)C1CCCN(c2nc(-c3ccc(OC)cc3)no2)C1)c1ccc(OC)cc1 (centres undefined),-9.06
24,CN(C)c1ccc(C2Nc3ccccc3C(=O)N2NS(=O)(=O)c2ccccc2)cc1 (centres undefined),-4.67
